Assay outcomes as filed in PubChem BioAssay.
RecA intein inh: Mtb RecA intein splicing inhibitors, primary screen, biochemical, fluorescence, HTS. cell-free RecA intein splicing. inhibition, % (no concentration beside the values). 0.75% of 290,000 active. AID 2221, 2009; in the data active = inhibition above about 30%
BJeLR lethal: MLPCN primary cell-based screen for lethality selective to Ras in HRASV12 cells; BJeLR (HRASV12) viability, CellTiter-Glo ATP luminescence, 48 h; inhibition, % (concentration not given with the values); 0.17% of 300,000 active; AID 1554, 2009; in the data active = inhibition above about 50%
PrPC surface inh: inhibitors of human cell surface prion protein PrPC, primary screen, cell-based, TR-FRET | Major prion protein (Homo sapiens), P04156 | TR-FRET read-out | inhibition, % at 13.8 µM | 0.43% of 370,000 active; in the data active = inhibition above about 24%
Mtb FBA inh: Mtb FBA enzyme inhibitors, primary screen, biochemical, fluorescence, strain H37Rv | AID 588726, 2011 | 2.3% of 360,000 active | inhibition, % at 1 µM | purified M. tuberculosis FBA, fluorescence read-out | Fructose-bisphosphate aldolase (Mycobacterium tuberculosis (strain ATCC 25618 / H37Rv)), …; in the data active = inhibition above about 27%
Target sequence (P9WQA3 whole entry, looked up): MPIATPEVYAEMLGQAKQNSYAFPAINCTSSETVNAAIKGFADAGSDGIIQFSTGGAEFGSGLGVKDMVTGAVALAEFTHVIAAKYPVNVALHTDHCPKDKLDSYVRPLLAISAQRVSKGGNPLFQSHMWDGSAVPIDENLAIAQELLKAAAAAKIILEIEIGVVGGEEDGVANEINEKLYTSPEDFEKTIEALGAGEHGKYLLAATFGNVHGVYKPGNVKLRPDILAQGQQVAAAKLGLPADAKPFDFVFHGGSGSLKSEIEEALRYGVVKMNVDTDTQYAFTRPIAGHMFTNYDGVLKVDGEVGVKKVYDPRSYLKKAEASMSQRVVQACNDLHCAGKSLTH
GDH-TPI inh: GDH-TPI coupling enzyme inhibitors, primary screen, artefact control for M. tuberculosis FBA inhibitor project, biochemical, absorbance, full deck | GDH-TPI coupled enzyme counterscreen, NADH absorbance | inhibition, % at 4.8 µM | 1.2% of 360,000 active; in the data active = inhibition above about 30%
Numbers stand for hits; – = inactive; · = no result shown; + = active, no number. Compounds with a hit are over-represented: about 4.2% of the library has one in this group of screens.

SMILES	RecA intein inh	BJeLR lethal	PrPC surface inh	Mtb FBA inh	GDH-TPI inh
Cc1cc(C)cc(Cn2c3ccc(NC(=O)NCCc4cccs4)cc3c(=O)n2C)c1	·	·	–	171	–
COC1=C/C(=C/c2c(O)c(C#N)c3ccccn23)C=CC1=O	–	–	–	–	44
CC(NC(=O)c1ccc(=O)oc1)c1ccccc1 (stereo not given)	–	–	–	–	59
Cn1c(SCC(=O)N2CCCC2=O)nc2ccccc2c1=O	·	·	–	–	–
COC(=O)c1cc(-c2cccc(C(C)C)c2)c(=O)n2c1CCC2	·	·	–	·	·
C=CCn1c(=O)c(C#N)cc2c(=O)n3ccccc3nc21	–	–	–	+	–
O=C(COc1ccc([N+](=O)[O-])cc1)Nc1nnc(-c2cccnc2)s1	–	–	–	–	35
C=C(C)C1Cc2cc3ccc(=O)oc3cc2O1 (stereo not given)	–	–	–	185	–
Cc1cc(=O)oc2c(CN(CC(C)C)CC(C)C)c(O)ccc12	–	–	–	·	·
COc1ccc(-c2c(C)oc3c(CN4CCOCC4)c(O)ccc3c2=O)cc1OC	–	–	–	–	–
Cn1ccc(/C=N/N=C2/NC(=O)CS2)n1	–	–	–	–	46
CC(=O)n1cc(/C=N/NC(=O)c2ccc([N+](=O)[O-])cc2)c2ccccc21	–	–	–	–	32
COc1cccc(Oc2c(C)oc3c(CN4CCCC4)c(O)ccc3c2=O)c1	–	–	–	172.5	–
COc1cccc(/C=N/NC(=O)CSc2cccc3cccnc23)c1	–	–	–	–	–
CCOc1ccccc1/C=N/Nc1ccnc(=O)[nH]1	–	–	–	–	–
COc1cc(/C=N/NC(=O)C(Cc2c[nH]c3ccccc23)NC(=O)OCC(C)C)cc([N+](=O)[O-])c1O (stereo not given)	–	–	–	–	33
Cc1ccc(C(c2nnnn2C(C)(C)C)N(Cc2ccco2)Cc2cccs2)cc1 (stereo not given)	–	–	–	36	–
NS(=O)(=O)c1ccc(-c2ccc(/C=N/NC(=O)c3ccc([N+](=O)[O-])cc3)o2)cc1	–	–	–	–	62
Cc1ccc(S(=O)(=O)Nc2nc3ccccc3nc2NCC2CCCO2)cc1 (stereo not given)	–	–	–	–	–
CC(C)(C)S(=O)(=O)N1Cc2cc(CO)ccc2[C@H]1CCO	·	·	–	·	·
CCCCc1c(-c2ccccc2OC)ncn1Cc1cccc(OC)c1	·	·	–	·	·
CCOC(=O)c1ccc2[nH]c(C)c(C)c2c1	–	–	–	–	–
CCOC(=O)C1=C(N)n2c(s/c(=C/c3ccco3)c2=O)=C(C(=O)OC)C1c1ccco1 (stereo not given)	–	–	–	–	–
COc1cc(/C=C/C(=O)Nc2ccc3nc4n(c(=O)c3c2)CCCC4)cc(OC)c1OC	–	–	–	–	38
COC(=O)Cn1c(O)c(N=NC(=O)CNC(=O)c2ccncc2)c2ccccc21	–	–	–	–	38
SMILES	RecA intein inh	BJeLR lethal	PrPC surface inh	Mtb FBA inh	GDH-TPI inh
CCCOc1ncnc2c1[nH]c1ccc(C)cc12	·	–	·	·	·
COC(=O)C(C)Oc1ccc2c3c(c(=O)oc2c1)CCCCC3 (stereo not given)	–	–	–	146	–
O=C(Nc1ccc2nc(-c3cccs3)c(-c3cccs3)nc2c1)NC1CC1	–	–	–	–	32
COCCN1CCn2c(nc3cc(NC(=O)Cn4nc(C)c5ccccc5c4=O)ccc32)C1	–	–	–	–	–
Nc1ccc(C(=O)N/N=C\C=C\c2ccc([N+](=O)[O-])cc2)cc1	–	–	–	–	47
COc1ccc(C2Nc3cc(OC)ccc3-n3cccc32)cc1 (stereo not given)	–	–	–	–	34
Cc1ccn2c(C(=O)N/N=C\c3ccccc3[N+](=O)[O-])c(C)nc2c1	–	–	–	–	44
COc1ccc(/C=C/C(=O)Nc2cccc(C(C)=O)c2)cc1	–	–	–	–	33
CCN(CC)c1ccc(C=Nc2ccccc2)c(O)c1	–	–	–	–	34
CC(C)CC(=O)OC1C(N2CCOCC2)c2c(ccc(/C=C/C(=O)N3CCOCC3)c2O)OC1(C)C (stereo not given)	–	–	–	–	31
O=C(O)c1ccc(N/N=C/C=C/c2ccc([N+](=O)[O-])o2)cc1	–	–	–	–	31
O=C(OC12CCCN(C1)/C(=C/c1ccncc1)C2)c1cccc(F)c1 (stereo not given)	·	·	–	·	·
C#CCNC(=O)C[C@H]1C[C@@]2(C(=O)OC)C(=C[C@H](C3CCCC3)O[C@@H]2C)N(CCC2=CCCCC2)C1=O	·	·	–	·	·
CC(=O)N(C)c1ccc(NC(=S)Nc2cccc3ccccc23)cc1	–	–	–	–	–
CCC(=O)Nc1nc(C)c(-c2csc(Nc3ccccn3)n2)s1	–	–	–	–	40
CC(C)CCN1C(=O)COc2ccccc2C1c1nnnn1-c1ccc2c(c1)OCCO2 (stereo not given)	·	·	–	·	·
CS(=O)(=O)c1ccc2nc(NC(=O)c3cccs3)sc2c1	·	·	–	–	49
Cc1ccc2c(c1)c1c(c(=O)n(-c3ccccc3C)c(=O)n1CC(=O)NCC1CCCO1)n2C (stereo not given)	–	–	–	+	–
COC(=O)[C@]12C[C@H](CC(=O)NCc3cccs3)C(=O)N(Cc3ccco3)C1=C[C@H](C1CCCC1)O[C@@H]2C	·	·	–	·	·
CC(C)(C)c1ccc(-c2ncccc2O)cc1	–	·	–	170	–
c1ccc(-n2c(SCc3cccc4ccccc34)nnc2-c2ccccn2)cc1	·	·	–	·	·
CC1Cc2nc(SCC(=O)NCc3ccccc3)n(Cc3ccccc3)c(=O)c2S1 (stereo not given)	–	–	–	–	33.6
COc1ccc(NC(=O)NNC(=O)CCn2nc(C)c([N+](=O)[O-])c2C)cc1OC	·	·	–	·	·
Cc1cc(OCC(=O)NCc2ccncc2)c2c(C)c(C)c(=O)oc2c1	–	–	–	–	–
O=C(CSc1nc2ccccc2c(=O)n1Cc1ccco1)NCc1ccccc1	–	–	–	–	–
SMILES	RecA intein inh	BJeLR lethal	PrPC surface inh	Mtb FBA inh	GDH-TPI inh
COc1cccc(Oc2coc3c(CN4CCOCC4)c(O)ccc3c2=O)c1	–	–	–	115.4	–
c1ccc(-c2nn(-c3ccccc3)[n+](-c3ccccc3)n2)cc1	·	·	–	–	–
COCCCn1c(-c2ccc(Cl)cc2)n[nH]c1=S	–	–	–	28	–
Cn1c(N)c(C(=O)CSc2nnc(N)s2)c(=O)n(C)c1=O	·	·	–	–	–
O=S1(=O)c2ccc(Br)cc2OC[C@@H](c2ccccc2)N1Cc1cn(Cc2ccccc2)nn1	·	·	–	·	·
c1ccc(-c2ccccc2C2Cc3nnccc3CN2)cc1 (stereo not given)	·	·	–	·	·
Cc1cc(C)c(S(=O)(=O)Oc2ccccc2[N+](=O)[O-])c(C)c1	·	·	–	–	–
O=C1c2ccccc2NC(c2ccc(Br)o2)N1O (stereo not given)	·	·	–	–	–
COc1ccccc1NS(=O)(=O)c1ccc(N/N=C/c2ccccc2OCC(=O)O)c([N+](=O)[O-])c1	–	–	–	–	35
CCC1CCCCN1Cc1nc2ccccc2c(=O)n1CC(C)=O (stereo not given)	–	–	–	–	–
NNC(=O)/C(=C/c1cccs1)NC(=O)c1ccccc1Cl	–	–	–	–	43
